Screening data: PubChem BioAssay, National Center for Advancing Translational Sciences (NCATS)
TDP1 cell CPT – growth inhibition of DT40 Tdp1-/-;hTDP1 cells with camptothecin (screen for TDP1 inhibitors); chicken DT40 Tdp1-/-;hTDP1 cells + 20 nM CPT, ATP luminescence, 48 h; Potency, µM (highest dose often 46.2 µM), inactives show top-dose activity change, negative = growth inhibition, usual class: inhibitors; hit rate 12% among 420,000; AID 686979; note: nearly all actives have a fitted effect of over 55% in size
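Cell growth measured by CellTiter-Glo luminescence after a minimum 48 h, 37 C compound exposure with 20 nM CPT in Tdp1-knockout DT40 cells stably expressing hTDP1, seeded 400/well; qHTS titration format.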
HT1080-NT tox – kills 2HG-producing HT-1080-NT fibrosarcoma cells | HT-1080-NT fibrosarcoma viability, CellTiter-Glo ATP luminescence, 48 h | Potency, µM (doses to about 46.1 µM), for the others: at the top dose activity, negative = less viability, most hits filed as cytotoxic | hit rate 1.6% among 360,000 | AID 686970;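 note: NT is the 2HG producing partner of a matched IDH1 knockdown line; 0% = DMSO-treated cells and -100% = media-only wells without cells; nearly all actives have a fitted effect of over 55% in size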
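Viability by CellTiter-Glo luminescence after 48 h compound exposure at 37C of HT-1080-NT cells (750/well, RPMI, 5% FBS). % activity scaled between DMSO wells and medium-only wells, then curve-fitted and categorized by curve class.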
HT1080 IDH1KD tx – HT-1080 IDH1 knockdown cell toxicity (counter line); Potency, µM (doses to about 46.1 µM), inactives show at the top dose activity, negative = toxicity, usual class: cytotoxic; HT-1080 IDH1 knockdown viability, ATP luminescence, 48 h; hit rate 2% among 360,000; AID 686971;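 note: 0% = DMSO wells and -100% = cell-free medium wells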
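Assay cells: HT-1080 with IDH1 knockdown, 750 per well, RPMI/5% FBS. Exposure: 48 h at 37 °C following 2 h pre-incubation. Read: CellTiter-Glo luminescence; fitted concentration-response, curve class assigned.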
KB-V1 MDR tox – KB-V1 MDR subline cytotoxicity; KB-V1 MDR cells viability, CellTiter-Glo, 72 h; Potency, µM (series often up to 46.1 µM), most hits filed as cytotoxic; hit rate 3.4% among 400,000; AID 1347076; note: nearly all actives have a fitted effect of over 60% in size
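Cytotoxicity via CellTiter-Glo luminescence after 72 h compound exposure at 37 degrees C. Cells: drug-selected KB-V1 line, DMEM phenol-red free plus 10% FBS. Compounds tested at multiple concentrations; normalized data fitted to concentration-effect curves.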
DT40 TDP1 no CPT – qHTS for Inhibitors of human tyrosyl-DNA phosphodiesterase 1 (TDP1): qHTS in cells in absence of CPT | DT40 Tdp1-/- hTDP1 cells, no CPT, ATP luminescence, 48 h | hit rate 15% among 420,000 | Potency, µM (series often up to 46.2 µM), without a hit: at the top dose activity change, negative = growth inhibition, most hits filed as inhibitors; note: nearly all actives have a fitted effect of over 55% in size
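Chicken DT40 Tdp1-/- cells complemented with human TDP1, screened without camptothecin (DMSO vehicle only), 400 cells/well. Compounds pin-transferred, cells incubated at 37 °C for at least 48 hr. Growth read as ATP-dependent luminescence (CellTiter-Glo, 30 min at RT).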
KB-3-1 tox – kills parental KB-3-1 adenocarcinoma cells; AID 1347075; hit rate 1.4% among 400,000; KB-3-1 viability, CellTiter-Glo ATP luminescence, 72 h; Potency, µM (doses to about 46.1 µM), actives largely listed as cytotoxic; note: nearly all actives have a fitted effect of over 60% in size
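Parental KB-3-1 adenocarcinoma cells in phenol-red-free DMEM with 10% FBS were pin-treated with compounds at several concentrations, incubated 72 h at 37 °C, and viability read by CellTiter-Glo luminescence; concentration-effect curves were fitted after normalization.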
* marks the source's active call; other numbers are inactive results; i = inactive; ? = inconclusive; . = no result shown; [ ] = another dose, or the depositor's remark. Only some compounds are listed: those with a hit (about 19% of all), similar ones and a draw of the others. Calls come from the whole dose curve; as a rule, active = well fitted curve in the direction sought with a large enough effect; inconclusive = small, poorly fitted or top-dose-only effect, or another doubt; inactive = no such curve, though single readings can be large; an effect the other way counts as inactive or inconclusive. Unless noted, % is set by controls: 0 for no effect and ±100 for the full control effect; potency is the fitted concentration of half-maximal effect.

SMILES	TDP1 cell CPT	HT1080-NT tox	HT1080 IDH1KD tx	KB-V1 MDR tox	DT40 TDP1 no CPT	KB-3-1 tox
CSc1ccccc1C(=O)OCC(=O)Nc1ccc(N2CCOCC2)cc1	?	17%	13%	21µM*	?	i
CNc1snc(C)c1C(=O)OC(C)C(=O)c1ccc(F)cc1 (stereo unspecified)	18µM*	7%	-4%	i	21µM*	?
COC(=O)[C@]12CCCCC=C1N(CCc1ccc(OC)c(OC)c1)C(=O)[C@H](CC(=O)N1CCCC1)C2	?	15%	2%	i	?	i
COc1ccc(C(C)(O)c2nc(-c3cccc(O)c3)cs2)cc1 (stereo unspecified)	18µM*	?	8.2µM*	i	23µM*	?
COc1ccc(N2CCN(C(=O)CCCCCn3c(=O)[nH]c4ccsc4c3=O)CC2)cc1	?	2%	4%	?	16µM*	i
CCOC(=O)C1(C)CCN1C(=O)c1cc(-c2ccc(Cl)cc2)oc1C (stereo unspecified)	18µM*	-24%	?	i	5.2µM*	i
CC(=O)Nc1cccc(-c2cc(NC(C)=O)c3ncc(-c4ccc(F)cc4)n3c2)c1	?	-56%	?	?	15µM*	i
CCc1c(C)nc(SCc2cccnc2)[nH]c1=O	4%	3%	4%	i	0%	i
COC(=O)/C(=C\c1ccc(O)cc1)c1nc2ccccc2[nH]1	?	9%	0%	i	?	i
COc1ccc2c(COC(=O)c3ccc(C)c(S(=O)(=O)N4CCOCC4)c3)cc(=O)oc2c1	?	1%	13%	i	16µM*	i
CC1CCCCN1Cc1c(O)ccc2c(=O)c(-c3nc4ccccc4s3)c(N)oc12 (stereo unspecified)	?	?	?	i	23µM*	i
O=C(c1cnccn1)N1CCC2(CC1)CCN(c1ccccc1)CC2	18%	.	.	.	?	.
COc1ccc(-c2cc3c(=O)n(CC(=O)NCc4ccc(C)cc4)ncn3n2)cc1	7.3µM*	-3%	2%	i	6.5µM*	i
Cc1cc(Cl)ccc1C(O)c1ncc(-c2cccc(C(F)(F)F)c2)[nH]1 (stereo unspecified)	?	?	?	i	?	i
Cn1nc(C(F)(F)F)c(-c2cccc(C(F)(F)F)c2)c1NC(=O)c1ccco1	-29%	-1%	3%	i	-22%	i
CCCc1ncc(CN2CCC(C(=O)Nc3cccc(-c4cscn4)c3)CC2)cn1	?	-13%	-13%	i	29µM*	i
Cc1ccc(-n2c(SCc3ccccc3)nc3c([nH]c4ccccc43)c2=O)cc1	-26%	.	.	i	-5%	i
CCC1(c2ccccc2)NC(=O)N(CC(=O)Nc2cc(S(=O)(=O)N3CCCCCC3)ccc2OC)C1=O (stereo unspecified)	16µM*	-1%	-12%	i	21µM*	i
CCc1ccc(NC(=O)CCC(=O)Nc2nnc(C(F)(F)F)s2)cc1	-19%	1%	4%	?	0%	i
COc1cc(-c2ccc(Cl)cn2)cc2c1OCCN(S(=O)(=O)C[C@]13CC[C@H](CC1=O)C3(C)C)C2	13%[9.04 µM]	.	.	.	-6%	.
O=C(COC(=O)c1cc([N+](=O)[O-])ccc1NCCO)Nc1cccc(S(=O)(=O)N2CCCC2)c1	29µM*	-5%	1%	?	13µM*	i
Cc1c(=O)n(OCc2cccc(F)c2)c2ccccc2[n+]1[O-]	-6%	2%	-8%	?	?	i
COc1cc2c(cc1OC)CN(C(=O)c1ccc3[nH]c(C)c(C)c3c1)CC2	?	1%	-3%	?	?	i
CN1CCN(c2ncc3nc(CCc4ccccc4)c(=O)n(Cc4cccs4)c3n2)CC1	?	.	.	.	21µM*	.
CCc1ccccc1NC(=O)c1cnc2sc(N3CCCC3)nn2c1=O	-18%	.	.	.	2%	.
SMILES	TDP1 cell CPT	HT1080-NT tox	HT1080 IDH1KD tx	KB-V1 MDR tox	DT40 TDP1 no CPT	KB-3-1 tox
COc1cccc(C(=O)Nc2ccc3ccccc3c2)c1	-27%	-18%	-23%	i	?	i
Cc1cc(=O)[nH]c2nnc(SCC(=O)Nc3ccc(F)cc3F)n12	8%	.	.	.	-3%	.
COCCCn1c(C2CCCCC2)nc2oc3cc(OC)ccc3c(=O)c2c1=O	?	9%	15%	23µM*	21µM*	?
COC(=O)c1cc(Br)c(=O)n(CCC2=CCCCC2)c1	21µM*	5%	7%	i	?	i
Cc1c(CCNC(=O)c2ccco2)sc2nc(-c3ccc(F)cc3)nn12	21µM*	.	.	.	23µM*	.
CN(C)c1ncc2nc(-c3cc(F)cc(F)c3)c(=O)n(C3CC3)c2n1	-2%	.	.	.	6%	.
O=C(NCCc1csc(-c2cccnc2)n1)c1cccc(C(F)(F)F)c1	.	.	.	9.2µM*	.	?
COC(=O)[C@@]12C[C@@H](CC(=O)NCc3cccs3)C(=O)N(Cc3ccc4c(c3)OCO4)C1=CCC(C)(C)C2	?	?	?	?	?	i
COc1ccc(C(=O)Nc2ccc(-n3nncc3-c3ccc(OC)c(OC)c3)cc2)cc1	21µM*	.	.	.	21µM*	.
CC(C)c1ccc(N(C(=O)c2snc(C(N)=O)c2N)C(C(=O)NC2CCCC2)c2ccncc2)cc1 (stereo unspecified)	18µM*	?	?	?	23µM*	i
COc1ccc(/C(C)=N/N2C(=O)c3ccccc3NC2c2ccc(O)c(OC)c2)cc1 (stereo unspecified)	-18%	-3%	2%	i	-8%	i
COc1ccc(Cc2nc3ccc(C(=O)NCCc4ccc(Cl)cc4)cc3o2)cc1	-29%	.	.	i	?	i
CCOC(=O)[C@]12CCCC=C1N(CCc1ccc(OC)c(OC)c1)C(=O)[C@H](CC(=O)NCCc1ccccc1OC)C2	13µM*	-18%	-20%	13µM*	16µM*	i
O=C(CN1CCN(S(=O)(=O)c2ccc(Br)cc2)CC1)c1ccc(O)c(O)c1	18µM*	-2%	-2%	i	7.3µM*	i
O=C(CCN1CCCO1)N1CCCC(Nc2cccc(F)c2)C1 (stereo unspecified)	15%	7%	8%	i	0%	?
O=C(Nc1nc2ccccc2s1)c1ccc2sc([C@H]3C[C@H](O)[C@@H](CO)O3)nc2c1	16µM*	?	?	i	16µM*	i
O=C(c1sc2cc([N+](=O)[O-])ccc2c1Cl)N1CCCCC1	-2%	-2%	9%	i	?	i
COc1cc2ccccc2cc1C(=O)N/N=C/c1ccc2c(c1)OCO2	4.6µM*	?	?	?	2.6µM*	?
CN(CC(=O)NCc1cccs1)S(=O)(=O)c1cccc2nsnc12	17%	-1%	0%	21µM*	-18%	i
